Measured values as given in article PMC7862700, “An all-to-all approach to the identification of sequence-specific readers for epigenetic DNA modifications on cytosine”.

Tests used:
Test in all cases: DAPPL (digital affinity profiling via proximity ligation, sequencing); 10 mM Tris-HCl pH 7.5, 50 mM NaCl, 1 mM DTT, 4% glycerol, room temperature, 30 min; GST-TFs on glutathione beads, 16-mer random dsDNA library, 0.1% formaldehyde crosslink after washing; high values mean tight binding
Details in all cases: protein: recombinant; tags: N-terminal GST; dsDNA, one strand shown
[1] = molecular target: T1, FLI1 (Homo sapiens, UniProt Q01543 1-452)
T1 sequence: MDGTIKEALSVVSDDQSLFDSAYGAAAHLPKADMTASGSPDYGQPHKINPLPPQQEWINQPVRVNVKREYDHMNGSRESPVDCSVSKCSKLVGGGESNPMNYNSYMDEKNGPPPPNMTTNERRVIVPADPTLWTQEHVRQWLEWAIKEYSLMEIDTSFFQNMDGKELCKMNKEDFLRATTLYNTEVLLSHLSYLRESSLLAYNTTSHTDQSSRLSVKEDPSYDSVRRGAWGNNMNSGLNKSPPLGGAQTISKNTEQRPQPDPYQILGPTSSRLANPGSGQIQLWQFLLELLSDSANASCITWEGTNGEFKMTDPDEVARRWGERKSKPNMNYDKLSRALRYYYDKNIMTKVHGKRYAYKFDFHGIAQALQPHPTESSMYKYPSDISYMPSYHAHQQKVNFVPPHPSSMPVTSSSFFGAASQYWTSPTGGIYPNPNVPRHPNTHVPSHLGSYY
How it was run: (§1)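 Human transcription factors were made in yeast as GST fusions, captured on glutathione beads and barcoded with DNA. With a tag-only sample included, the pool was incubated with 200 nmole of a random double-stranded 16-mer DNA library in Tris/NaCl/DTT/glycerol buffer at room temperature for 30 min, then crosslinked with 0.1% formaldehyde after washing, ligated by proximity, amplified and sequenced. For binding signal, each hexamer's read frequency for a factor is divided by its frequency for the tag-only sample.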

[2] = molecular target: T2, ELK1 (Homo sapiens, UniProt P19419 1-428)
T2 sequence: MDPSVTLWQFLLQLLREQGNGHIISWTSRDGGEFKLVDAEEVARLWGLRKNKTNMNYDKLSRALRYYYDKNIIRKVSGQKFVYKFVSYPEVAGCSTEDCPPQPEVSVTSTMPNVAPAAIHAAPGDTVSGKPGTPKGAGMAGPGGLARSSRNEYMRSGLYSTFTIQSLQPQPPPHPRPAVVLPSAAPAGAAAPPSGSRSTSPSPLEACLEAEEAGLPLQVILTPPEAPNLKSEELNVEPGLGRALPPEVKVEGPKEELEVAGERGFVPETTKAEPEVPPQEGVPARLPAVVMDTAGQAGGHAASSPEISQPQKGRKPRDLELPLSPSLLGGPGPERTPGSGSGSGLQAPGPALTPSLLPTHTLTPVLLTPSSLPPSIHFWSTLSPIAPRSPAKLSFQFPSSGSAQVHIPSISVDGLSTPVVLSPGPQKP
How it was run: as §1

[3] = molecular target: T3, GABPA (Homo sapiens, UniProt Q06546 1-454)
T3 sequence: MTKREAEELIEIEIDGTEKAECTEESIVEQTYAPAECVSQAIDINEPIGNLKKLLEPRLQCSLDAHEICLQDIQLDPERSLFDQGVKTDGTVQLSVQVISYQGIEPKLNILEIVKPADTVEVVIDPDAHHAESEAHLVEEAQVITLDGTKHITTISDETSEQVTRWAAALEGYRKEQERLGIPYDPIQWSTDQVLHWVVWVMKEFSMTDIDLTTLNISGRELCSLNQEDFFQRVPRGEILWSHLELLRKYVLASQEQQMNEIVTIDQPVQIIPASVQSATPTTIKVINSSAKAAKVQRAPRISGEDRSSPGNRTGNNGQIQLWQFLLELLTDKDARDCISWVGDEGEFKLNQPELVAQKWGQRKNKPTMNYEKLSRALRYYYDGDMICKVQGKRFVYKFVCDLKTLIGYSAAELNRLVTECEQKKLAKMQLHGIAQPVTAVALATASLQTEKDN
How it was run: as §1

[4] = molecular target: T4, ERG (Homo sapiens, UniProt P11308 1-479)
T4 sequence: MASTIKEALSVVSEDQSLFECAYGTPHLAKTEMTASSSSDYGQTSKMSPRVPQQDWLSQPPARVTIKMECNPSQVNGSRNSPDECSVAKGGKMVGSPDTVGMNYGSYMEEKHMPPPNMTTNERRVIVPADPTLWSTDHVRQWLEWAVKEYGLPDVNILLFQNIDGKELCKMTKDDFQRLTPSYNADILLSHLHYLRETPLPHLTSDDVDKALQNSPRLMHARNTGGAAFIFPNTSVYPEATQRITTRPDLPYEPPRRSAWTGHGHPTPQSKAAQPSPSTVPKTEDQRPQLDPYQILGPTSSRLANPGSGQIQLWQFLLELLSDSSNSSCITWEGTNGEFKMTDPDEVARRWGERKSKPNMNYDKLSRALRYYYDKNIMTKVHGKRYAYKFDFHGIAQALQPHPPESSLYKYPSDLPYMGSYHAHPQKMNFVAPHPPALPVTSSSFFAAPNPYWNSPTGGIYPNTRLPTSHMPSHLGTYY
How it was run: as §1

[5] = molecular target: ELF1 (Homo sapiens, UniProt P32519 1-619)
How it was run: as §1

[6] = molecular target: T5, EHF (Homo sapiens, UniProt Q9NZC4 1-300)
T5 sequence: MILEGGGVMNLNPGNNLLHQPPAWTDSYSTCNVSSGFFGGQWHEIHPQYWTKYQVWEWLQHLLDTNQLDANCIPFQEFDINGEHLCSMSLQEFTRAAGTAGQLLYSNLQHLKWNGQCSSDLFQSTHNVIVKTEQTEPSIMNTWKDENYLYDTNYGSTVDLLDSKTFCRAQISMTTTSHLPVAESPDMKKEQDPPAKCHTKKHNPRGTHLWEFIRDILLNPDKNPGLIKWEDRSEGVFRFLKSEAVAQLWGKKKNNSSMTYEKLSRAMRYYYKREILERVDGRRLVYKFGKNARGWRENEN
How it was run: as §1

[7] = molecular target: SPI1 (Homo sapiens, UniProt P17947 1-270)
How it was run: as §1

[8] = molecular target: SPIB (Homo sapiens, UniProt Q01892 1-262)
How it was run: as §1

[9] = molecular target: T6, ELK3 (Homo sapiens, UniProt P41970 1-407)
T6 sequence: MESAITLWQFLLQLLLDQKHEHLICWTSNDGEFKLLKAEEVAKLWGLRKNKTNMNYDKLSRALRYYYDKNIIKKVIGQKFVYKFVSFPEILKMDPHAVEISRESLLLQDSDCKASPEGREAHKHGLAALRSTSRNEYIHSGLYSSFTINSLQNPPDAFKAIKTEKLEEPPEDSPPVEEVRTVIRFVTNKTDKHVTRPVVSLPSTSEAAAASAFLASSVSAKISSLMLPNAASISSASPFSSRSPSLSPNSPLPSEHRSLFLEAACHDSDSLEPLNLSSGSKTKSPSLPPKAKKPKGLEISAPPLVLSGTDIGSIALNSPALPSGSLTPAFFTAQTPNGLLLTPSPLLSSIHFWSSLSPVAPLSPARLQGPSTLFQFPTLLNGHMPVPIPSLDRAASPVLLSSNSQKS
How it was run: as §1

[10] = molecular target: T7, FEV (Homo sapiens, UniProt Q99581 1-238)
T7 sequence: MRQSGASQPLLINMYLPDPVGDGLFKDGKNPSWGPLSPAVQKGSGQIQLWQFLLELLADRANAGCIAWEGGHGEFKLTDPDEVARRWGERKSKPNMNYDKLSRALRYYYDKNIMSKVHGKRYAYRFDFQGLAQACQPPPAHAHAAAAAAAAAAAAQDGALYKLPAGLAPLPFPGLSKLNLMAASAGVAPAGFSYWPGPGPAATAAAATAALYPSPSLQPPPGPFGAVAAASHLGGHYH
How it was run: as §1

[11] = molecular target: ETV5 (Homo sapiens, UniProt P41161 1-510)
How it was run: as §1

[12] = molecular target: T8, SPIC (Homo sapiens, UniProt Q8N5J4 1-248)
T8 sequence: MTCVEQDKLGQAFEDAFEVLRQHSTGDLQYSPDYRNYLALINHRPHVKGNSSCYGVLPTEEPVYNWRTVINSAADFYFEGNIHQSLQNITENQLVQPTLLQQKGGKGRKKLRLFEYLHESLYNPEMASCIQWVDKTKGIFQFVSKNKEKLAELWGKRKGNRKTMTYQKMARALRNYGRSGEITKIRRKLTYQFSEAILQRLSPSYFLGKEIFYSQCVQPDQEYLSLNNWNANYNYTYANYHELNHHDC
How it was run: as §1

[13] = molecular target: ELF4 (Homo sapiens, UniProt Q99607 1-663)
How it was run: as §1

[14] = molecular target: T9, ELK4 (Homo sapiens, UniProt P28324-2 1-405)
T9 sequence: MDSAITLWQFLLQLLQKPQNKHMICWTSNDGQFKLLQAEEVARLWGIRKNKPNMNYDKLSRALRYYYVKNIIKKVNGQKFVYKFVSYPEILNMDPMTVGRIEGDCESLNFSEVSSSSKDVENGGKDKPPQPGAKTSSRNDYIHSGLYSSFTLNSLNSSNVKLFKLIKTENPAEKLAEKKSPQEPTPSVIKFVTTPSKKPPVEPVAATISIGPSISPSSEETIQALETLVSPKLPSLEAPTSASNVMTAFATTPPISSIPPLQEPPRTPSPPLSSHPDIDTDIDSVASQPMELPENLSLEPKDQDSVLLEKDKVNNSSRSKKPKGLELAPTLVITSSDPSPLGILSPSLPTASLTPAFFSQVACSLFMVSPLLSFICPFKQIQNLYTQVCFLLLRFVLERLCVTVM
How it was run: as §1

[15] = molecular target: T10, ETV2 (Homo sapiens, UniProt O00321 1-342)
T10 sequence: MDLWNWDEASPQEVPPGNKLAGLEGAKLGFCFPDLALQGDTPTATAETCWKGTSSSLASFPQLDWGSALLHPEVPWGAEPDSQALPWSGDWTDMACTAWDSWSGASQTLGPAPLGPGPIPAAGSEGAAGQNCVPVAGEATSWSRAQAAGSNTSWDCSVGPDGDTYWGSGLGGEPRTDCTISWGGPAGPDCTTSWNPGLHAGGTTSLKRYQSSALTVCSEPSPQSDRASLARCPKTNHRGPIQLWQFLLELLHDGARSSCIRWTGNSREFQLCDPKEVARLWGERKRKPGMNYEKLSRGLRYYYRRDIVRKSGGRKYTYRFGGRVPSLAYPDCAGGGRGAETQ
How it was run: as §1

[16] = molecular target: T11, ELF3 (Homo sapiens, UniProt P78545 1-371)
T11 sequence: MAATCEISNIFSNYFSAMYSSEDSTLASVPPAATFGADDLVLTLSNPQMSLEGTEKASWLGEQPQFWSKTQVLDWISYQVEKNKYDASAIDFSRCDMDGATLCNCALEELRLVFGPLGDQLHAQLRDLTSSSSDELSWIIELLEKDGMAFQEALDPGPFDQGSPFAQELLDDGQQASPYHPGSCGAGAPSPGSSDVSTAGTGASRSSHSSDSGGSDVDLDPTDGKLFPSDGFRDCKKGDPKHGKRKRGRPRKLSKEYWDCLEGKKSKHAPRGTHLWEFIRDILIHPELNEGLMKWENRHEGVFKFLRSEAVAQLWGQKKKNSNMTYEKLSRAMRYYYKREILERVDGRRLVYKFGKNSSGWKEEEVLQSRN
How it was run: as §1

[17] = molecular target: CRX (Homo sapiens, UniProt O43186 1-299)
How it was run: as §1

[18] = molecular target: ETV1 (Homo sapiens, UniProt P50549 1-477)
How it was run: as §1

Sequence of CRX (O43186 whole entry): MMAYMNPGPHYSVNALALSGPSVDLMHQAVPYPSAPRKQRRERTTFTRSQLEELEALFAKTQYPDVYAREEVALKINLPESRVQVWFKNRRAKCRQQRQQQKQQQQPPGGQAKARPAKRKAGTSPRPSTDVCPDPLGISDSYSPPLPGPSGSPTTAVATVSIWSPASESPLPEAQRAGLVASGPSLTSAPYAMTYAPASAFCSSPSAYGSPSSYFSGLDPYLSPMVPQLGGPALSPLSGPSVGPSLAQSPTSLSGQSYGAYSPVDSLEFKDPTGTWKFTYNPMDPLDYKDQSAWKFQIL
Sequence of ETV5 (P41161 whole entry): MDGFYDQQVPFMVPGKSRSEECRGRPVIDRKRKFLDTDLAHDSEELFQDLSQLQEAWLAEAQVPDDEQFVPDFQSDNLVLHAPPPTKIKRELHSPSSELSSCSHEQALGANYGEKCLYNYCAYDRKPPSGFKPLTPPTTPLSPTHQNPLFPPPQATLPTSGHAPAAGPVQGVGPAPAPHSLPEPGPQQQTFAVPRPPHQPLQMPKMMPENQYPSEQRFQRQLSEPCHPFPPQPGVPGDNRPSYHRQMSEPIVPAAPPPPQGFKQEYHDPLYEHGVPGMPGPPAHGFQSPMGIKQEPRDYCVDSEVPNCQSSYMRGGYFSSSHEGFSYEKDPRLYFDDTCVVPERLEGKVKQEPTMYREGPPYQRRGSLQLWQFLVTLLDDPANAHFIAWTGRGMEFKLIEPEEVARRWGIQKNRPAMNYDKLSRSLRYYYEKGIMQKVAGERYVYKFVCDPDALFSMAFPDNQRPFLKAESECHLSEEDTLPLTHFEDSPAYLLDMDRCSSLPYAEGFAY
Sequence of ELF1 (P32519 whole entry): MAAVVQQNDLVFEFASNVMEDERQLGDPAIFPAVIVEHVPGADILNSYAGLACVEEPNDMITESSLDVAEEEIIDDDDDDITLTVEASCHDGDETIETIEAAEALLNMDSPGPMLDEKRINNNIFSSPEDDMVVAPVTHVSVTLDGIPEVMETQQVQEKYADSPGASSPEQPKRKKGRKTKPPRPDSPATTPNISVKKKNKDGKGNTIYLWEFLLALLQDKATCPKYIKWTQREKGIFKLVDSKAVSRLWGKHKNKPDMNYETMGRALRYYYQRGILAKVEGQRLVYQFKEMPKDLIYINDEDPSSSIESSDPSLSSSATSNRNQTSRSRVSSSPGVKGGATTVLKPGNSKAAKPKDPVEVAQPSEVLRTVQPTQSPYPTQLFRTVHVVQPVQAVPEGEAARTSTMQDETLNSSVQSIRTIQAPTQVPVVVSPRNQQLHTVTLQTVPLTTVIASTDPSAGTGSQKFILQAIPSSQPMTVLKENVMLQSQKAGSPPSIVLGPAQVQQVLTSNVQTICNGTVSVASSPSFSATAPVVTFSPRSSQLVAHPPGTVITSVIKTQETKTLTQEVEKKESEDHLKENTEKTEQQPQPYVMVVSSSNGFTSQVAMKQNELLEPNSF
Sequence of ETV1 (P50549 whole entry): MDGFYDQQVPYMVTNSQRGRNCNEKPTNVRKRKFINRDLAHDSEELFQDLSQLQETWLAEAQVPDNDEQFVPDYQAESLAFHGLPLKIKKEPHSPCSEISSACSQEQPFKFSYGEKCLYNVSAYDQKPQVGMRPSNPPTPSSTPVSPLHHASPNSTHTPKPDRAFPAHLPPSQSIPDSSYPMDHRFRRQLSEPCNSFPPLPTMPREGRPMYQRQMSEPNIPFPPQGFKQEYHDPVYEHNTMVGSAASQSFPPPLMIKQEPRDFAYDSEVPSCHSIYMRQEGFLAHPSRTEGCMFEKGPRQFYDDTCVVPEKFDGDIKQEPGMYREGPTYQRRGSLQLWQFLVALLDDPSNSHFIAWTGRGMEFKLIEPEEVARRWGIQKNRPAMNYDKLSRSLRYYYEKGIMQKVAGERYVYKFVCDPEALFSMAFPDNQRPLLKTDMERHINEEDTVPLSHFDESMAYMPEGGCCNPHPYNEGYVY
Sequence of SPIB (Q01892 whole entry): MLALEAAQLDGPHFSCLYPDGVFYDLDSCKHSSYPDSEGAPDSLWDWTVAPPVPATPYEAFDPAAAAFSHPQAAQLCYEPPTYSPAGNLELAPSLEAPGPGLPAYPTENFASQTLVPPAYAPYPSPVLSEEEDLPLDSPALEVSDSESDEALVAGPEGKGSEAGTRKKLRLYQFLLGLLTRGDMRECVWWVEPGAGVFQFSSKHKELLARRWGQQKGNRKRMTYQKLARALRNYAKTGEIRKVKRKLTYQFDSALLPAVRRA
Sequence of ELF4 (Q99607 whole entry): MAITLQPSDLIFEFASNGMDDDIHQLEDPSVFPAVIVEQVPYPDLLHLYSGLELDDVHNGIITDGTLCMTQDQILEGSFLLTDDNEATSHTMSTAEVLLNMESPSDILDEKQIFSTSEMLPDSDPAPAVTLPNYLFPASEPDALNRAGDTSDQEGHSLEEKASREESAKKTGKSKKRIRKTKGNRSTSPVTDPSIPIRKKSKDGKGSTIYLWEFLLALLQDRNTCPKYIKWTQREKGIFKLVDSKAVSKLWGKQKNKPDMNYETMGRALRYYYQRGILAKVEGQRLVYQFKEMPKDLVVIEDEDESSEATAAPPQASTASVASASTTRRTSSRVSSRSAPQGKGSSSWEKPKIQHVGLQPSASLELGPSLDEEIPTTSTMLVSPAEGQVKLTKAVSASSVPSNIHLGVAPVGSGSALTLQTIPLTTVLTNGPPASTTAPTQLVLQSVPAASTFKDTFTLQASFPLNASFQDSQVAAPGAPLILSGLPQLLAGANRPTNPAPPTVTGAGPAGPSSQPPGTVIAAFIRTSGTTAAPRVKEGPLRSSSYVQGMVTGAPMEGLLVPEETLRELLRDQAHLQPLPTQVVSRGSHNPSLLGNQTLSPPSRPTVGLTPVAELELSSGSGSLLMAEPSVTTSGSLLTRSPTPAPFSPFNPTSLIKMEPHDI

Row | Sequence | binding signal [1] | binding signal [2] | binding signal [3] | binding signal [4] | binding signal [5] | binding signal [6] | binding signal [7] | binding signal [8] | binding signal [9] | binding signal [10] | binding signal [11] | binding signal [12] | binding signal [13] | binding signal [14] | binding signal [15] | binding signal [16] | binding signal [17] | binding signal [18]
1 | CGCTCA | 1.13 fold enrichment (6-mer frequency, TF over GST control) | 1.21 fold enrichment (6-mer frequency, TF over GST control) | 1.16 fold enrichment (6-mer frequency, TF over GST control) | 1.25 fold enrichment (6-mer frequency, TF over GST control) | 1.13 fold enrichment (6-mer frequency, TF over GST control) | 1.18 fold enrichment (6-mer frequency, TF over GST control) | 1.16 fold enrichment (6-mer frequency, TF over GST control) | 1.16 fold enrichment (6-mer frequency, TF over GST control) | 1.13 fold enrichment (6-mer frequency, TF over GST control) | 1.13 fold enrichment (6-mer frequency, TF over GST control) | 1.19 fold enrichment (6-mer frequency, TF over GST control) | 1.06 fold enrichment (6-mer frequency, TF over GST control) | 1.24 fold enrichment (6-mer frequency, TF over GST control) | 1.32 fold enrichment (6-mer frequency, TF over GST control) | 1.26 fold enrichment (6-mer frequency, TF over GST control) | 1.16 fold enrichment (6-mer frequency, TF over GST control) | 1.2 fold enrichment (6-mer frequency, TF over GST control) | 1.13 fold enrichment (6-mer frequency, TF over GST control)
2 | AAGCGG | 1.13 fold enrichment (6-mer frequency, TF over GST control) | 1.05 fold enrichment (6-mer frequency, TF over GST control) | 1.11 fold enrichment (6-mer frequency, TF over GST control) | 1.1 fold enrichment (6-mer frequency, TF over GST control) | 1.11 fold enrichment (6-mer frequency, TF over GST control) | 1.15 fold enrichment (6-mer frequency, TF over GST control) | 1.81 fold enrichment (6-mer frequency, TF over GST control) | 1.03 fold enrichment (6-mer frequency, TF over GST control) | 1.11 fold enrichment (6-mer frequency, TF over GST control) | 1.12 fold enrichment (6-mer frequency, TF over GST control) | 1.27 fold enrichment (6-mer frequency, TF over GST control) | 1.31 fold enrichment (6-mer frequency, TF over GST control) | 1.01 fold enrichment (6-mer frequency, TF over GST control) | 1.14 fold enrichment (6-mer frequency, TF over GST control) | 1.19 fold enrichment (6-mer frequency, TF over GST control) | 1.17 fold enrichment (6-mer frequency, TF over GST control) | 1.11 fold enrichment (6-mer frequency, TF over GST control) | 1.1 fold enrichment (6-mer frequency, TF over GST control)
